Assay results: PubChem BioAssay (Tox21)
Results filed as inconclusive are left out. Active and inactive are the calls of the source. Unless noted, the call rests on the fitted dose curve; in most records, active means well fitted curve in the direction sought with a large enough effect in the repeat runs; inconclusive means weak or mixed curves; inactive means no such curve, though single readings can be large; an effect the other way counts as inactive or inconclusive.

Key:
[1] = qHTS assay to identify small molecule antagonists of the thyroid receptor (TR) signaling pathway - cell viability counter screen (AID 743064); further: nearly all actives have a fitted effect of over 50% in size
Summary of the method: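 GH3.TRE-Luc cells, 4 h pre-plating; cpd + T3 1 nM final; 37 °C 23.5 h; CellTiter-Fluor 30 min; fluorescence read.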

[2] = qHTS assay to identify small molecule antagonists of the thyroid receptor (TR) signaling pathway (AID 743065); further: nearly all actives have a fitted effect of over 55% in size; further: potency means the concentration at half of the fitted maximal effect; on activity, negative = inhibition: series mostly up to about 70 µM
Summary of the method: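 GH3.TRE-Luc rat pituitary cells carrying two TR response elements driving luciferase were plated for 4 h, given compound plus 1 nM T3 (final), and incubated 23.5 h at 37 C. ONE-Glo luminescence measured reporter inhibition; CellTiter-Fluor fluorescence tracked cytotoxicity.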

[3] = test system: thyroid hormone receptor (rat, GH3 cells); experiment: qHTS assay to identify small molecule agonists of the thyroid receptor (TR) signaling pathway (AID 743066; calls by dose curve; further: potency means the concentration at half of the fitted maximal effect)
[4] = target: Estrogen receptor (Homo sapiens) (UniProt P03372); experiment: qHTS assay to identify small molecule antagonists of the estrogen receptor alpha (ER-alpha) signaling pathway (AID 743069; active means well fitted curve in the direction sought with a large enough effect in the signal ratio in the repeat runs, not every such curve was filed as active; the % refers to the signal ratio)
Estrogen receptor (Homo sapiens), sequence (P03372 whole entry, looked up): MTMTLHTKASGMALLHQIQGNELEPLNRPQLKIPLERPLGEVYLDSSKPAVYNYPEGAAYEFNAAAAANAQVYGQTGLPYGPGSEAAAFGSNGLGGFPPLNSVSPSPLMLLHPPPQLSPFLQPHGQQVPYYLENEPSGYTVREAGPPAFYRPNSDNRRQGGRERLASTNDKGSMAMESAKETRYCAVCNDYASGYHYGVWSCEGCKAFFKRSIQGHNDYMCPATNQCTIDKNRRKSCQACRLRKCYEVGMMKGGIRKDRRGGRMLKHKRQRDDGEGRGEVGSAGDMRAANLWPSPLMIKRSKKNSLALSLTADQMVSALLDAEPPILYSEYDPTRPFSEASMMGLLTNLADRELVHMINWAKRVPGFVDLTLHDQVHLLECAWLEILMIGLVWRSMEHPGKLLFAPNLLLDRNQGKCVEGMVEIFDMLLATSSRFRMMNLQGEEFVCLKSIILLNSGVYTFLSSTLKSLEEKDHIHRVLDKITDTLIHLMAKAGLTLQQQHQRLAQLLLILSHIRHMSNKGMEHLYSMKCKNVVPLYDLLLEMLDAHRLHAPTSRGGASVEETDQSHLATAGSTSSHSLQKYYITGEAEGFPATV
Summary of the method: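 Screening used a UAS-driven beta-lactamase reporter integrated into HEK293 cells expressing ER-alpha, stimulated with 17beta-estradiol alongside test compounds over 18 hr at 37C; signal came from LiveBLAzer B/G FRET fluorescence.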

[5] = qHTS assay to identify small molecule antagonists of the estrogen receptor alpha (ER-alpha) signaling pathway - cell viability counter screen (AID 743074; calls by dose curve; further: nearly all actives have a fitted effect of over 45% in size)
[6] = target: Estrogen receptor (Homo sapiens) (UniProt P03372); experiment: qHTS assay to identify small molecule agonists of the estrogen receptor alpha (ER-alpha) signaling pathway (AID 743075; calls by dose curve)
[7] = target: Estrogen receptor (Homo sapiens) (UniProt P03372); experiment: qHTS assay to identify small molecule agonists of the estrogen receptor alpha (ER-alpha) signaling pathway using the BG1 cell line (AID 743079); further: nearly all actives have a fitted effect of over 20% in size; further: potency means the concentration at half of the fitted maximal effect
[8] = qHTS assay to identify small molecule antagonists of the estrogen receptor alpha (ER-alpha) signaling pathway using the BG1 cell line (AID 743080; calls by dose curve;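 further: BG1 cells stimulated with 17beta-estradiol alongside compound; series mostly up to about 70 µM; nearly all actives have a fitted effect of over 25% in size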)
Summary of the method: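 BG1-Luc-4E2 cells (endogenous full-length ER-alpha, 4xERE luciferase) hormone-starved 5 days in charcoal-stripped FBS, plated 4,000/well for 24 h, then compound plus 17beta-estradiol for 21.5 h at 37 C; ONE-Glo luminescence read.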

[9] = qHTS assay to identify small molecule antagonists of the estrogen receptor alpha (ER-alpha) signaling pathway using the BG1 cell line - cell viability counter screen (AID 743081);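 further: compound given together with 17beta-estradiol as the ER stimulus; series mostly up to about 70 µM; nearly all actives have a fitted effect of over 45% in size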
Aromatase (Homo sapiens) = Aromatase (Homo sapiens) (UniProt P11511); experiment: qHTS assay to identify aromatase inhibitors (AID 743083); further: nearly all actives have a fitted effect of over 55% in size; further: potency means the concentration at half of the fitted maximal effect; on activity, negative = inhibition: series mostly up to about 70 µM
Aromatase (Homo sapiens), sequence (P11511 whole entry, looked up): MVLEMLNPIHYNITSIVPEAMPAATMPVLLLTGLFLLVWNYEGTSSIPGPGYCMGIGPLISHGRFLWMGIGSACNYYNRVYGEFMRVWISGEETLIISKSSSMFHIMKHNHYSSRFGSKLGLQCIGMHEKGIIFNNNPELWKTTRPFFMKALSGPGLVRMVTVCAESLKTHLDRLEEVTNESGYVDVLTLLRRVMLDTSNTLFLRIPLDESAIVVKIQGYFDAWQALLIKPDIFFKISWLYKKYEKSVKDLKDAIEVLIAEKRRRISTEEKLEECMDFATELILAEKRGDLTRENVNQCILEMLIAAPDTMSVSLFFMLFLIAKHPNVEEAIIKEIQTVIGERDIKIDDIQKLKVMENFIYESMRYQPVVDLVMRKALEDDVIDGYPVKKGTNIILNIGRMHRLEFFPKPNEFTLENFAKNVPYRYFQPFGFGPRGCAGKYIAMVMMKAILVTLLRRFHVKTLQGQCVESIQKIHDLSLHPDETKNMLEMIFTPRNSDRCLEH
On the % scale 0 is the no-effect control and ±100 the full control effect.

CCOCC(O)COc1ccc(NC(=O)CC[S+](C)C)cc1 (stereo not drawn)
inactive: Potency [1] | Potency [2] | Potency [3] | Potency [4] | Potency [5] | Potency [6] | Potency [7] | Potency [8] | Potency [9] | Potency (Aromatase (Homo sapiens))

CC1OC(=O)C(C)OC1=O (stereo not drawn)
inactive: Potency [1] | Potency [2] | Potency [3] | Potency [4] | Potency [5] | Potency [6] | Potency [8] | Potency [9] | Potency (Aromatase (Homo sapiens))

O=C1OC(CN2CCOCC2)CN1/N=C/c1ccc([N+](=O)[O-])o1 (stereo not drawn)
inactive: Potency [1] | Potency [2] | Potency [3] | Potency [4] | Potency [5] | Potency [6] | Potency [7] | Potency [9] | Potency (Aromatase (Homo sapiens))

O=[N+]([O-])c1ccc2[nH]ncc2c1
inactive: Potency [1] | Potency [2] | Potency [3] | Potency [4] | Potency [5] | Potency [6] | Potency [7] | Potency [8] | Potency [9] | Potency (Aromatase (Homo sapiens))

O=C1c2ccccc2S(=O)(=O)N1CCCCN1CCN(c2ncccn2)CC1
inactive: Potency [1] | Potency [2] | Potency [3] | Potency [4] | Potency [5] | Potency [6] | Potency [7] | Potency [8] | Potency [9] | Potency (Aromatase (Homo sapiens))

Nc1cccc([N+](=O)[O-])c1
inactive: Potency [1] | Potency [2] | Potency [3] | Potency [4] | Potency [5] | Potency [6] | Potency [7] | Potency [9]

O=C(O)CNCC(=O)O
inactive: activity change, negative = cytotoxic [1] 2.43% [at 8.44 µM] | activity, negative = inhibition [2] -3.78% [at 8.44 µM] | activation [3] -1.57% [at 8.08 µM] | activity, negative = inhibition [4] -6.23% [at 6.71 µM] | activity, negative = cytotoxicity [5] -3.67% [at 6.72 µM] | activation [6] -4.82% [at 6.71 µM] | activation [7] 2.44% [at 8.47 µM] | activity change, negative = inhibition [8] 0.887% [at 8.47 µM] | activity change, negative = cytotoxicity [9] -9.74% [at 8.47 µM] | activity, negative = inhibition (Aromatase (Homo sapiens)) 14.5% [at 8.47 µM]

CCC(=O)O[C@]1(C(=O)CCl)[C@@H](C)C[C@H]2[C@@H]3CCC4=CC(=O)C=C[C@]4(C)[C@@]3(F)[C@@H](O)C[C@@]21C
inactive: Potency [1] | Potency [2] | Potency [3] | Potency [4] | Potency [5] | Potency [6] | Potency [7] | Potency [9] | Potency (Aromatase (Homo sapiens))

COc1ccc(C(=O)N2CCN(CC(=O)N3CCOCC3)CC2)cc1
inactive: Potency [1] | Potency [2] | Potency [3] | Potency [4] | Potency [5] | Potency [6] | Potency [7] | Potency [8] | Potency [9] | Potency (Aromatase (Homo sapiens))

O=C(OCCCCCCOC(=O)c1ccccc1)c1ccccc1
inactive: Potency [1] | Potency [2] | Potency [3] | Potency [4] | Potency [5] | Potency [6] | Potency [8] | Potency [9] | Potency (Aromatase (Homo sapiens))
active: Potency [7] 43.3 µM

CC(C)Nc1ccc(NC(C)C)c2c1C(=O)c1ccccc1C2=O
inactive: Potency [1] | Potency [2] | Potency [3] | Potency [4] | Potency [5] | Potency [6] | Potency [7] | Potency [9] | Potency (Aromatase (Homo sapiens))

COS(=O)(=O)C(F)(F)F
inactive: Potency [1] | Potency [2] | Potency [3] | Potency [4] | Potency [5] | Potency [6] | Potency [7] | Potency [8] | Potency [9] | Potency (Aromatase (Homo sapiens))

c1cc(CCCc2ccncc2)ccn1
inactive: Potency [1] | Potency [2] | Potency [3] | Potency [4] | Potency [5] | Potency [6] | Potency [7] | Potency [9]
active: Potency (Aromatase (Homo sapiens)) 13.7 µM

CCNc1cc(O)ccc1C
inactive: Potency [1] | Potency [2] | Potency [3] | Potency [4] | Potency [5] | Potency [6] | Potency [7] | Potency [8] | Potency [9] | Potency (Aromatase (Homo sapiens))

NCC(=O)CCC(=O)O
inactive: Potency [1] | Potency [2] | Potency [4] | Potency [5] | Potency [6] | Potency [7] | Potency [8] | Potency [9] | Potency (Aromatase (Homo sapiens))
active: Potency [3] 26.6 µM

C=C(C)C(=O)OCC
inactive: Potency [1] | Potency [2] | Potency [3] | Potency [4] | Potency [5] | Potency [6] | Potency [7] | Potency [8] | Potency [9] | Potency (Aromatase (Homo sapiens))

O=C(Nc1ccccc1)c1ccccc1O
active: Potency [2] 61.1 µM
inactive: Potency [1] | Potency [3] | Potency [9] | Potency (Aromatase (Homo sapiens))

CC(C)(CO)[N+](=O)[O-]
inactive: Potency [1] | Potency [2] | Potency [3] | Potency [9] | Potency (Aromatase (Homo sapiens))

CC(C)O.CC(C)O.CCOC(=O)/C=C(\C)O.CCOC(=O)/C=C(\C)O.[Ti]
inactive: Potency [1] | Potency [2] | Potency [3] | Potency [5] | Potency [9]

CCCCc1ncc(/C=C(\Cc2cccs2)C(=O)O)n1Cc1ccc(C(=O)O)cc1
inactive: Potency [1] | Potency [2] | Potency [3] | Potency [5] | Potency [9] | Potency (Aromatase (Homo sapiens))

CC(C)(C)OCC1CO1 (stereo not drawn)
inactive: Potency [1] | Potency [2] | Potency [3] | Potency [5] | Potency [9]

Cc1ccccc1S(=O)(=O)O
inactive: Potency [1] | Potency [2] | Potency [3] | Potency [5] | Potency [9]

CCCCCC[C@@H](O)C/C=C\CCCCCCCC(=O)OC
inactive: Potency [1] | Potency [2] | Potency [3] | Potency [5] | Potency [6] | Potency [7] | Potency [8] | Potency [9] | Potency (Aromatase (Homo sapiens))
